# ALR H2O2 inh – human ALR oxidase inhibition via reduced H2O2 | P55789 | purified ALR, DTT oxidation, H2O2 HRP-luminol luminescence | inhibition, % (concentration not given with the values) | 3.8% of 290,000 active | AID 485317;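 active means mean replicate inhibition above about 79%, with every replicate also reaching it, limit read from the data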
# Target sequence (P55789 whole entry, looked up): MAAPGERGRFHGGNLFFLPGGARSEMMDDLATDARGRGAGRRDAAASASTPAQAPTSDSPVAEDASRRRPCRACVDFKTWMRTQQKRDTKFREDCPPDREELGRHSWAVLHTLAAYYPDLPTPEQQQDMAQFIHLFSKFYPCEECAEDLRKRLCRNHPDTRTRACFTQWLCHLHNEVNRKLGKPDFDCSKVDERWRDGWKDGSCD
# AI-2 QS mod – modulates the Vibrio harveyi AI-2 quorum sensing system | Vibrio harveyi JMH597 AI-2 luminescence/OD600 ratio, 9 h; stronger effect = lower value; strain lacks LuxN and CqsS sensors; 0 = neutral-control median | activity change, % at 7.5 µM | 0.4% of 300,000 active; in the data active means activity change below about -75%, passing the limit was not always enough;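 further: luminescence divided by OD600 gain over 9 h not by final OD600 alone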
# HIF act – HIF pathway transcriptional activation; U2OS HRE-luciferase reporter, luminescence; normalized: DMSO 0%, desferrioxamine 100%; activation, % at 7.5 µM (by protocol); 0.32% of 300,000 active;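 active means mean activation of at least 10% of the iron chelator positive control signal, with at least half of replicates also reaching 10%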
# Mot1-301 SUMO – blocks SUMOylation pathway, rescuing yeast Mot1-301 growth. S. cerevisiae Mot1-301 growth rescue, ATP luminescence, 38.5C; percent above DMSO median, 100 means doubled. growth rescue, % at 18.8 µM. 1% of 320,000 active;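 active means every valid replicate shows activation above 250% relative to neutral control wells; inactive means the rest, any valid replicate at or below 250%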
# Hits are given with their value; – = inactive; · = no result shown; + = active, no number. This is a sample that favours compounds with a hit; in the whole collection about 4.8% have one here.
SMILES,ALR H2O2 inh,AI-2 QS mod,HIF act,Mot1-301 SUMO
Cc1ccc2c(c1)CCCN2CC(=O)N(C)c1c(N)n(Cc2ccccc2)c(=O)[nH]c1=O,91,·,·,–
CCn1c(CNc2nc3ccccc3n2C(C)C)nc2ccccc21,98,–,–,–
CCN1C(=O)/C(=C2/C=Cc3ccccc3N2CC)SC1=S,99,–,–,–
CC(C)Oc1ccccc1C1NC(=O)CCC1[N+](=O)[O-] (stereo unspecified),·,–,–,–
Cc1ccc(CNC(=O)CC2(CC3=NS(=O)(=O)c4ccccc4N3)CCCC2)cc1,–,–,–,–
Cc1ccccc1Nc1c(-c2ccncc2)nc2ccc(Br)cn12,98,–,–,–
CC(C(=O)Nc1ccc2c(c1)OCO2)n1cnc2c1c(=O)n(C)c(=O)n2C (stereo unspecified),–,·,·,–
CN1CCN(C(c2cccnc2)c2ccc3cccnc3c2O)CC1 (stereo unspecified),–,–,–,–
C=CCNC(=O)c1onc(CSc2ccccc2C)c1C(=O)O,–,–,–,–
Cc1ccc(OCC(=O)c2c(O)c3ccccc3oc2=O)cc1C,–,–,–,·
CC1CC(C)CN(CCCNS(=O)(=O)c2ccc3c(c2)oc(=O)n3C)C1 (stereo unspecified),–,–,–,–
COc1ccc(C(c2c[nH]c3ccccc23)c2c[nH]c3ccccc23)cc1O,88,–,·,–
COC(=O)C1=C(NC(=O)c2ccccc2C)CCS1,–,–,–,–
O=C(c1cc(-c2ccc(Cl)c(Cl)c2)on1)N1CCOCC1,–,–,–,–
COc1ccccc1Nc1c2ccccc2nc2ccccc12,99,–,–,–
Cc1nc2ccccc2c2oc(C(=O)N3CCN(c4ccc([N+](=O)[O-])cc4)CC3)cc12,–,–,–,–
CCOc1ccccc1N1CC(C(=O)Nc2cc(Cl)ccc2-n2cncn2)CC1=O (stereo unspecified),–,–,–,–
COc1ccc(/C=C(/C#N)C(=O)Nc2ccc(O)cc2)cc1C(=O)O,99,–,–,·
CSCCC(NC(=O)c1ccco1)C(=O)N1CCN(c2ccccc2O)CC1 (stereo unspecified),–,·,·,–
COc1ccc(CC(=O)OCC(=O)NC2CCCCC2)cc1OC,–,·,·,–
Cc1ccc(N2CCN(S(=O)(=O)N3CCCCC3)CC2)cc1C,–,–,–,–
Cc1ccccc1CN1CCN(c2nc3ccccc3s2)CC1,–,–,–,–
Nc1ccc(/C=C/C(=O)c2ccco2)cc1,98.9,–,–,–
CCCCCCCC(=O)N/N=C/c1ccco1,–,–,–,–
CC(=O)NC12CC3CC(C1)CC(C(=O)N(C)Cc1cccc(Cl)c1Cl)(C3)C2,–,–,–,–
SMILES,ALR H2O2 inh,AI-2 QS mod,HIF act,Mot1-301 SUMO
Cc1cccc(NC(=O)c2cc(-c3ccc(C)c(C)c3O)n[nH]2)c1,–,–,–,–
CC(C)CNC(=O)C(=O)NCc1ccccn1,–,–,–,315
O=C(Nc1ccccc1C(=O)O)c1cc(S(=O)(=O)N2CCCCC2)c(Cl)cc1Cl,–,–,–,–
Cc1nc2ccc(NC(=O)c3ccco3)cc2nc1C,98.7,–,·,·
O=C(c1cccs1)N1CCN=C1SCc1ccccc1F,–,–,–,·
CN(C)c1ccc(CNS(=O)(=O)c2csc(C(N)=O)c2)cc1,93,–,–,–
CN1CCN(Cc2nc3ccccc3c(=O)n2Cc2nc(-c3ccccc3F)cs2)CC1,·,–,20,–
O=C(O)C1CCCC2CN3CCc4c([nH]c5ccccc45)C3C(O)C21 (stereo unspecified),–,–,–,–
CCOc1ccc(CNS(=O)(=O)c2cc(-c3cc(C)no3)ccc2OC)cc1OC,–,–,–,–
COc1ccc(OC)c(S(=O)(=O)N/N=C\c2cn(CC(N)=O)c3ccccc23)c1,–,–,–,–
Cc1cc(OC(=O)c2cccs2)ccc1C(C)C,–,–,–,–
CCOC(=O)c1ccccc1NC(=O)COC(=O)C1=COCCO1,–,–,–,285.7
CN1c2ccccc2C(C)(C)C12C=Cc1cc(O)ccc1O2 (stereo unspecified),79.7,–,–,–
CCN1/C(=C2\C(=O)N(C)C(=S)N2c2ccccc2)C=Cc2ccccc21,98,–,–,–
Cc1ccc(/C=C/C(=O)NC2CCCCCCC2)o1,99,–,–,–
COc1ccc(N/N=C(/C#N)S(=O)(=O)c2nsc(C)c2C#N)cc1,98,–,–,–
CC(Sc1nc2ccccc2n1C)C(=O)Nc1ccc(N2CCOCC2)cc1 (stereo unspecified),95,–,–,·
COc1ccc(NC(=O)CCNC(=O)Cn2cnc3ccccc3c2=O)cc1OC,–,–,–,–
CCN1C(=O)/C(=C\N(C)C)NC1=S,98,–,–,–
O=C(NC1=NCCS1)c1cccc(NC(=O)c2ccco2)c1,·,–,11.7,–
Cc1cc(C)cc(Nc2ccc(C(=O)O)cc2N)c1,·,–,–,–
Oc1cccc(Nc2c3ccccc3nc3ccccc23)c1,99,–,–,–
O=C(CSc1nnc(SCc2ccc(Cl)cc2)s1)N/N=C/c1ccc(Cl)cc1Cl,–,–,–,–
O=C(CN1CCN(c2ccccc2O)CC1)NCCCc1ccccc1,99,–,–,–
Cc1c(C)c2c(c(C)c1O)CC[C@@](C)(CCC[C@H](C)CCC[C@H](C)CCCC(C)C)O2,–,–,–,–
SMILES,ALR H2O2 inh,AI-2 QS mod,HIF act,Mot1-301 SUMO
CC(C)(CNC(=O)c1ccc(-c2ccccc2Cl)o1)N1CCOCC1,–,–,–,–
COc1ccc(N2CCN(C(=O)Cc3ccc(C)cc3)CC2)cc1,79.6,–,–,–
COc1cccc(CNCC(=O)NC(=O)NC2CCCC2)c1,–,·,·,–
CC1CCN(C(=O)c2cc(-c3ccc(Cl)c(Cl)c3)on2)CC1,–,-79.8,·,–
CCN(CC)c1ccc(C2C3CCCCC3(O)CCN2C(=O)c2cccs2)cc1 (stereo unspecified),·,–,–,–
O=C(c1cc(-c2ccc(F)cc2)on1)N1CCCCCC1,–,–,–,–
O=C(Nc1ccc(SC(F)F)cc1)C1=COCCO1,99,–,–,–
CCOC(=O)C(=NC1CCS(=O)(=O)C1)NNc1ccccc1Cl (stereo unspecified),98.7,–,–,–
Nc1cc(=O)[nH]c(SCC(=O)NCCC2=CCCCC2)n1,–,·,·,–
CC(C)C(c1nnnn1C1CCCC1)N1CCc2ccccc21 (stereo unspecified),99.0,–,–,–
COc1cccc(-c2nc(CS(=O)(=O)CC(=O)NCCc3ccc(OC)cc3OC)c(C)o2)c1,–,–,–,–
Cc1cc(=O)[nH]c(SCC(=O)Nc2ccc(C(=O)O)cc2)n1,98.8,–,–,–
CC1=NN(c2ccccc2)C(=O)C1c1ccccc1 (stereo unspecified),94,–,–,–
